This note sets out measurements from PubChem BioAssay AID602478 (National Center for Advancing Translational Sciences (NCATS), 2012).

Results filed as inconclusive are left out. Where a call stands in place of a potency, no number is given. Activity calls are given as the source filed them. The call rests on the fitted dose curve; in most records, active means well fitted activation curve with a large enough effect; inconclusive means small, poorly fitted or top-dose-only effect; inactive means flat fitted curve, though single readings scatter.

Luciferin 4-monooxygenase (Photinus pyralis), sequence (P08659 whole entry, looked up): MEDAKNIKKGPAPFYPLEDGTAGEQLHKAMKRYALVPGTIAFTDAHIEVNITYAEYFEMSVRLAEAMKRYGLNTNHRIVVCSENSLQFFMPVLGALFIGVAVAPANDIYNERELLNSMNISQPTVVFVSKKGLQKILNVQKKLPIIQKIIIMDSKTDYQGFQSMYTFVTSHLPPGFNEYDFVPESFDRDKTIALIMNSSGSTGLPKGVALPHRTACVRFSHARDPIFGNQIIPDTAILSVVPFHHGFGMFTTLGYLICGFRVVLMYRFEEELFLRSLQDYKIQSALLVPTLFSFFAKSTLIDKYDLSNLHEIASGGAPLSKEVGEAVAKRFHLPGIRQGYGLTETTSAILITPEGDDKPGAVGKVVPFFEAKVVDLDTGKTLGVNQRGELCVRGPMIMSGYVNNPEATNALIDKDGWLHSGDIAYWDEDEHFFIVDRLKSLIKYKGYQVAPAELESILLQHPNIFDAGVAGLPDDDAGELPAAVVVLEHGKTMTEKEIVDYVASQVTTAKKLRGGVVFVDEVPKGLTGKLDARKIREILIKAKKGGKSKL

The test has as its target Luciferin 4-monooxygenase (Photinus pyralis) (UniProt P08659). The experiment in a line: FLuc inhibitory activity for the follow-up compounds in a cell-based translational read-through assay (72 hour incubation). The settings on record: GripTite 293 FLucUGA read-through, luminescence; series mostly up to 38.3 µM. An excerpt: NCGC Assay Overview: Firefly (Photinus pyralis) luciferase is one of the most commonly used transcriptional reporters. It is considered one of the more dynamically responsive reporters - that is, responsive to changes in reporter transcription - as it requires no post-translational modifications and is enzymatically active directly after protein synthesis (Wood, 1998). With no endogenous expression in mammalian cells and without the requirement of external excitation, it offers very little background signal, thus generally providing excellent signal to background for most assays. Previous profiling work to determine the prevalence of compounds that affect FLuc enzymatic activity (PubChem AID 411) identified that ~3% of the MLSMR library (then at ~72K) inhibited FLuc (Auld et al., 2008). […] Of the compounds identified in this profile that inhibited FLuc, 151 compounds were selected for further analysis, in an effort to better understand their mode of inhibiting FLuc. The assay described here was to determine the activity of the compounds in a cell-based firefly luciferase reporter gene assay originally designed to identify compounds that enchanced translational read-through of a FLuc cDNA that contained a premature stop codon (Auld et al., 2009; Auld et al., 2010). Compounds that enhance translational read-through or compounds that stabilize FLuc intracellularly are identified as active compounds in the assay.
NCGC Assay Protocol Summary: Reagents: Transient transfection of FlucUGA construct: TransFast Transfection Reagent (Promega #E2431); FLucUGA construct (refer to Auld et al., 2009) #GripTite 293 MSR Cell Line (Invitrogen #R795-07) #Complete growth media: DMEM (Invitrogen #11965), 10% HIFBS, 0.1mM MEM NEAA, 5mL/L pen-strep (of 5000U/mL stock), 600ug/mL Geneticin #Assay media: DMEM without phenol red (Invitrogen #21063), 5% charcoal-stripped HIFBS (Hyclone #SH30071.03), 0.1mM MEM NEAA In-house detection reagent: 300mM Tris-HCl, 300mM Trizma base, 300mM MgCl, 1% Triton-X100, 5mM DTT, 500uM Coenzyme A trilithium salt (Sigma #C3019),450uM ATP (Sigma #A7699), 1mM D-luciferin sodium salt monohydrate (Biosynth #L8240) Control compounds used were two known firefly luciferase inhibitors (3-(5-(3-chlorophenyl)-1,2,4-oxadiazol-3-yl)benzoic acid and 5-(2-fluorophenyl)-3-phenyl-1,2,4-oxadiazole), and DMSO. Assay Summary: Transient transfection of FlucUGA construct: Day 1: GripTite cells were plated in T175 flasks at a density of 1.75 x 10^7 cells/T175 flask in complete growth media without Geneticin and allowed to grow ON in a 37 degrees Celsius incubator. Day 2: Cells in T175 flask were transfected - with 10ug of DNA and 30uL Transfast in 12mL complete growth media without serum and without Geneticin for 4 hours at 37 degrees Celsius. After incubation, cells were trypsinized, spun down, and resuspended to a concentration of 3.3 x 10^5 cells/mL in assay media. 6uL of cells in assay buffer were dispensed at 2000cells/well (3.3 x 10^5 cells/mL) into Greiner solid-white TC-treated 1536-well plates using a Multidrop Combi (Thermo Fisher Scientific). Plates were incubated for one hour at 37 degree Celsius, 95% humidity, 5% CO2. These assay plates were then treated with 23nL of compound or DMSO using a Kalypsys pin tool, which allows for delivery of a 12-point titration of each compound to the assay plate, with a final compound concentration ranging from approximately ~38uM to 0.2nM. Assay plates were then incubated for 72 hours. After incubation, plates were washed three times with DPBS (7uL/well). After the third wash, 6uL of DPBS was added to each well. 3uL of 3X luciferase detection reagent was then added to each well using a flying reagent dispenser (FRD). After a 15 minute incubation to allow for cell lysis, luciferase activity was measured using a ViewLux CCD imager (PerkinElmer), with an average exposure time of 2-12 seconds.
Regarding `O=C(O)c1ccc(NC(=O)c2ccccc2NC(=O)c2cccc(Br)c2)cc1`, the Potency result was “inactive”.
Under `COc1ccc(C(=O)Nc2ccccc2C(=O)N/N=C/c2ccc(O)c(OC)c2)cc1` stands “inactive”.
For `CCc1noc(C)c1C(=O)Nc1nc2ccc(OC)cc2s1`, the Potency entry was “inactive”.
For `CC(=O)Nc1cccc(-c2nc3ccccc3s2)c1C` the value was “inactive”.
Regarding `Cc1ccc(C(=O)O/N=C(\N)c2ccccn2)cc1`, the Potency was 2250 nM (active).
For the compound `COc1c(C)cccc1C(=O)Nc1ccc(-c2nc3ccccc3s2)c(Cl)c1`, the Potency result is “inactive”.
For `CCCOc1cccc(C(=O)Nc2ccc(-c3nc4ccccc4s3)c(Cl)c2)c1`, the Potency result was “inactive”.
Regarding `CC(C)c1ccc(C(=O)Nc2ccc(-c3nc4ccccc4s3)c(Cl)c2)cc1`, the Potency result is “inactive”.
For the compound `Cc1c(NC(=O)c2cccs2)cccc1-c1nc2ccccc2s1`, the Potency result is “inactive”.
As to `CCOc1ccc2nc(NC(=O)c3cc([N+](=O)[O-])ccc3N3CCOCC3)sc2c1`, the Potency result was “inactive”.
In the case of `COc1ccc2nc(NC(=O)c3ccc([N+](=O)[O-])o3)sc2c1`, the Potency was 20000 nM (active).
`Cc1ccc(C(=O)O/N=C(\N)c2ccccn2)c(Cl)c1`: the Potency is 1260 nM (active).
As for `CN(C)c1cccc(C(=O)Nc2ccc(-c3nc4ccccc4s3)cc2)c1`, the Potency is 1790 nM (active).
As for `COc1cc(OC)cc(C(=O)Nc2ccc(-c3nc4ccccc4s3)c(C)c2)c1`, the Potency result is “inactive”.
Consider `O=C(Cc1ccccc1)Nc1ccccc1C(=O)Nc1ccc(C(=O)O)cc1`, for which the Potency entry is “inactive”.
Regarding `Cc1ccc2sc(-c3ccc(NC(=O)c4cc(-n5cnnc5)ccc4Cl)cc3)nc2c1`, the Potency was 14200 nM (active).
On to `COc1ccc2nc(NC(=O)c3cnccn3)sc2c1`, for which the Potency is 3560 nM (active).
As to `O=C(Nc1ccccc1C(=O)O)c1cccc(C(=O)Nc2ccccc2C(=O)O)c1`, the Potency entry was “inactive”.
For `O=C(O)c1ccccc1NC(=O)c1ccccc1Nc1ccccc1`, the Potency result is “inactive”.
On to `O=C(O)c1cccc(NC(=O)c2cccc(NC(=O)C3CCCO3)c2)c1` (stereo not given), for which the Potency entry is “inactive”.
In the case of `O=C(Nc1ccc(-c2nc3ccccc3s2)cc1)C1=COCCO1`, the Potency is 318 nM (active).
Take `CC(C)Oc1ccc(C(=O)Nc2ccc(-c3nc4ccccc4s3)cc2)cc1`: the Potency entry was “inactive”.
Turning to `Cc1ccc(C(=O)Nc2ccc(C(=O)O)cc2)cc1S(=O)(=O)NCc1ccccc1`, the Potency result is “inactive”.
Take `O=C(Nc1ccccc1C(=O)O)c1ccc(NC(=O)C2CC2)cc1`: the Potency entry is “inactive”.
On to `COc1ccc2nc(NC(=O)CCc3nc(-c4ccccc4F)no3)sc2c1`, for which the Potency entry is “inactive”.
With `CCn1c(C)nc2cc(-c3nc4n(n3)Cc3ccccc3-4)ccc21`, the Potency was 79.8 nM (active).
On to `CN(C)S(=O)(=O)c1ccc(C(=O)Nc2cccc(C(=O)O)c2)cc1`, for which the Potency entry was “inactive”.
With `O=C(O)c1ccc(NC(=O)c2cccc(NC(=O)c3cccs3)c2)cc1`, the Potency entry is “inactive”.
Turning to `O=C(Nc1ccccc1C(=O)O)c1ccc(NC(=O)C2CCCO2)cc1` (stereo not given), the Potency result was “inactive”.
As to `COc1ccc(C(=O)Nc2ccccc2-c2nc3ccccc3s2)c(OC)c1`, the Potency entry was “inactive”.
Under `COc1ccc2nc(NC(=O)c3ccco3)sc2c1` stands 634 nM (active).
With `Nc1ccc(-c2nc3cc(N)ccc3s2)cc1`, the Potency was 22500 nM (active).
As for `COc1ccc(NS(=O)(=O)c2cccc(C(=O)Nc3ccccc3C(=O)O)c2)cc1`, the Potency entry was “inactive”.
`COc1cccc(OC)c1C(=O)Nc1cccc(C(=O)Nc2cccc(C(=O)O)c2)c1`: the Potency entry was “inactive”.
For `CC(C)(C)NC(=O)c1ccccc1-c1nc2ccccc2s1` the value was “inactive”; for `O=C(Nc1ccccc1C(=O)O)c1cccc(S(=O)(=O)N2CCCC2)c1`, “inactive”; for `CCOc1ccc(C(=O)Nc2ccccc2C(=O)O)cc1`, 14200 nM (active).
For `CC(=O)Nc1cccc(C(=O)Nc2ccccc2C(=O)O)c1` the value was “inactive”.
Take `O=C(O)c1cccc(NC(=O)c2ccc(Cl)c(S(=O)(=O)N3CCCCCC3)c2)c1`: the Potency is 283 nM (active).
Under `CC(=O)Oc1ccc(C(=O)Nc2ccccc2C(=O)Nc2ccc(C(=O)O)cc2)cc1` stands “inactive”.
